Calls of active or inactive are those of the source.

Test [1] in a line: E. coli DRC41 culture turbidity changes, primary screen, E. coli filamentation inducer project, strain DRC41, OD650, 48 h (AID 1152).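 Note: E. coli MC1000 strain DRC41 lacking acrAB efflux pump and sulA.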 Particulars: E. coli DRC41 (acrAB sulA), higher = more signal, called active from +8 up or from −8 down.
Test [2] can be described thus: small-molecule binders of probe aLefty1, primary screen, biochemical, small-molecule microarray, 635/667 nm fluorescence (AID 1153).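 Note: score merges spot fluorescence with signal-to-noise ratio from the scanned slide images.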 Particulars: higher = more signal.
The nature of test [3]: PSAC antagonists in infected red cells, primary screen, cell-based, P. falciparum Indochina, OD700, 1 h (AID 1154). The settings on record: P. falciparum Indochina infected RBC osmotic lysis, higher = more signal, called active from +8 up or from −8 down.
Test [4] is described as follows: PSAC antagonists in infected red cells, primary screen, cell-based, P. falciparum Indochina, OD700, 2 h (AID 1155).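 Note: lysis reports solute entry through the parasite surface anion channel PSAC; channel blockers reduce lysis of infected cells.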 Particulars: P. falciparum Indochina infected erythrocytes, osmotic lysis OD700; higher = more signal, called active from +8 up or from −8 down.
Test [5] can be described thus: osmotic lysis modulators in infected erythrocytes, primary screen, PSAC antagonist project, cell-based, P. falciparum Indochina, OD700, 3 h (AID 1156). The settings on record: higher = more signal, called active from +8 up or from −8 down.
Test [6] in a line: PSAC antagonists in infected red cells, primary screen, cell-based, P. falciparum Indochina, OD700, 18 h (AID 1157). Particulars: P. falciparum Indochina infected erythrocytes, osmotic lysis OD700, 18 h; higher = more signal, called active from +8 up or from −8 down.
Test [7] in a line: modulators of S6 phosphorylation in cells, primary screen, cell-based, A549, cytoblot, luminescence, serum-stimulated (AID 1158).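 Note: serum-stimulated A549 lung adenocarcinoma cells; signal is phosphorylated S6 detected by cytoblot immunostaining with HRP secondary.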 Particulars: A549 phospho-S6 cytoblot, 5 h, higher = more signal.
The target of test [8] is NADPH oxidase 2 (Homo sapiens) (UniProt P04839). The test can be described thus: NOX2-dependent H2O2 signal modulators, primary screen, NOX inhibitor project, cell-based, HEK293-NOX2, PMA-stimulated, Amplex Red fluorescence (AID 1159). Note: test concentration not given here. The settings on record: 45 min, higher = more signal, called active from +8 up or from −8 down.
Chain of NADPH oxidase 2 (Homo sapiens) (P04839 whole entry, looked up): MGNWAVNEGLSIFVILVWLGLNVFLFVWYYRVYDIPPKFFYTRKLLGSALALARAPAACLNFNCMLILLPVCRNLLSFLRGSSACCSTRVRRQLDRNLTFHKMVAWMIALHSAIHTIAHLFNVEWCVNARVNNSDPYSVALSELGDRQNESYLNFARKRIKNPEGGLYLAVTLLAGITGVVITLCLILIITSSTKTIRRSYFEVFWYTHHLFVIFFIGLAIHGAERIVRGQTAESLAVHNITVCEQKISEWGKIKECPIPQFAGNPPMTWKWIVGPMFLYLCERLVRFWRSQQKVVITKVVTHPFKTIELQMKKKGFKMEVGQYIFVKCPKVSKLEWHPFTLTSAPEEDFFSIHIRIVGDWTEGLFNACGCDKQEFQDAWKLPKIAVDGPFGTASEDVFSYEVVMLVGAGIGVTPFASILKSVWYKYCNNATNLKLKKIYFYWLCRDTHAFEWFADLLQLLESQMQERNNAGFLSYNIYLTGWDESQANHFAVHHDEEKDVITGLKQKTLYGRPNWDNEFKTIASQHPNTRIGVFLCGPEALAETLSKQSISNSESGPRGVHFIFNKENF
In test [9] the target is NADPH oxidase 4 (Homo sapiens) (UniProt Q9NPH5). The test can be described thus: NOX4-dependent H2O2 signal modulators, primary screen, NOX inhibitor project, cell-based, HEK293-NOX4, tetracycline-induced, Amplex Red fluorescence (AID 1160). Particulars: 45 min, higher = more signal, called active from +8 up or from −8 down.
Chain of NADPH oxidase 4 (Homo sapiens) (Q9NPH5 whole entry, looked up): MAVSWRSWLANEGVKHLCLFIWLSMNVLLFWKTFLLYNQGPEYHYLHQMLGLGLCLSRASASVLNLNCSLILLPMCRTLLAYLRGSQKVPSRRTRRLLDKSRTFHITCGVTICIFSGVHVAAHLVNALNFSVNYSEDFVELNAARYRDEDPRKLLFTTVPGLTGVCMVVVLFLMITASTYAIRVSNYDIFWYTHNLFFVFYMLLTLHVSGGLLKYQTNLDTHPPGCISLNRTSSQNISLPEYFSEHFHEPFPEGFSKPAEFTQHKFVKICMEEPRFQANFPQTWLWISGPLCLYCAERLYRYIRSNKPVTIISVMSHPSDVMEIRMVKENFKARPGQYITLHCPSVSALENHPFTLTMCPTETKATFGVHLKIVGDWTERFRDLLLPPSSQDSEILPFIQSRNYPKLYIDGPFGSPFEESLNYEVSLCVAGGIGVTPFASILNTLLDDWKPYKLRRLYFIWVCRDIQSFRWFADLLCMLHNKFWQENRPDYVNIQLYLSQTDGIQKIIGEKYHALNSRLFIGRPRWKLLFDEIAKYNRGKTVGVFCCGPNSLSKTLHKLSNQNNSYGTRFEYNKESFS
The target in test [10] is NADPH oxidase 5 (Homo sapiens) (UniProt Q96PH1). The test can be described thus: NOX5-dependent H2O2 signal modulators, primary screen, NOX inhibitor project, cell-based, HEK293-NOX5, Amplex Red fluorescence (AID 1161). The settings on record: HEK293-NOX5, ionomycin, 45 min, higher = more signal.
Chain of NADPH oxidase 5 (Homo sapiens) (Q96PH1 whole entry, looked up): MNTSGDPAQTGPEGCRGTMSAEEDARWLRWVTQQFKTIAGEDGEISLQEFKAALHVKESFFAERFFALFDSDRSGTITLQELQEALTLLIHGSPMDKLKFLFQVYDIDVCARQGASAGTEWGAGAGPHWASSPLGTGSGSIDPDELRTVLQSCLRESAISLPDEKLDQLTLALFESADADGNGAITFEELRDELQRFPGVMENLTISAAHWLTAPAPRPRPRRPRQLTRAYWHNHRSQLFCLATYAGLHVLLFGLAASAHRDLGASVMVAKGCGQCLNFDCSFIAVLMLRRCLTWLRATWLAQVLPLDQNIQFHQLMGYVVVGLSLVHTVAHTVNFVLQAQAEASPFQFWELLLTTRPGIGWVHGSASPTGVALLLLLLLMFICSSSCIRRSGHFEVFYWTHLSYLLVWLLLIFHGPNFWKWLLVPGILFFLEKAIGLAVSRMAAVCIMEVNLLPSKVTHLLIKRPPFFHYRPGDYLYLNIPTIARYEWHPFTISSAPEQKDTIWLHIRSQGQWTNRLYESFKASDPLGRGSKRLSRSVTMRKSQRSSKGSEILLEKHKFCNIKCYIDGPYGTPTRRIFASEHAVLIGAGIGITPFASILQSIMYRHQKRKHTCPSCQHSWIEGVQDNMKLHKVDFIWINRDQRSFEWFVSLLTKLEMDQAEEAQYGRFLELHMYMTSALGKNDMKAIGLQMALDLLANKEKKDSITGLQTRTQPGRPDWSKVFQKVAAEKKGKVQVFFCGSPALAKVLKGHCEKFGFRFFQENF
Test [11] can be described thus: A549 cell viability effects, profiling panel, calcein-AM fluorescence, 48 h, basal (AID 1162). Note: test concentration not given here. Particulars: higher = more signal.
Test [12] in a line: adipocyte viability effects, profiling panel, cell-based, 3T3-L1 adipocytes, calcein-AM fluorescence, 48 h, basal (AID 1163). Note: test concentration not given here. The settings on record: 3T3-L1 adipocytes viability, higher = more signal.
Test [13] in a line: HepG2 cell viability effects, profiling panel, calcein-AM fluorescence, 48 h, basal (AID 1164). Note: test concentration not given here. The settings on record: higher = more signal.
The nature of test [14]: MM1S cell viability effects, profiling panel, calcein-AM fluorescence, 48 h, basal (AID 1165).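 Note: viability of MM1S multiple myeloma cells under basal unstimulated conditions; test concentration not given here.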 Particulars: higher = more signal.
Test [15] in a line: basal RPMI8226 viability, no added stimulus, profiling panel, cell-based, calcein-AM fluorescence, 48 h, PK04 Diversity Set (AID 1166).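 Note: cells grown under basal conditions without added stimulus; test concentration not given here.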 The settings on record: RPMI8226 myeloma viability, higher = more signal.
Test [16] in a line: basal HepG2 mitochondrial membrane potential changes, profiling panel, cell-based, JC-1 fluorescence, 24 h, 100 nL compound (AID 1167). Note: test concentration not given here. Particulars: higher = more signal.
The nature of test [17]: basal 3T3-L1 adipocyte mitochondrial potential changes, profiling panel, cell-based, JC-1 fluorescence, 3T3-L1 adipocytes, 24 h, 100 nL compound (AID 1168). Note: test concentration not given here. The settings on record: JC-1 mitochondrial fluorescence, higher = more signal, called active from +8 up or from −8 down.
A short description of test [18]: basal RPMI8226 mitochondrial membrane potential changes, profiling panel, cell-based, JC-1 fluorescence, 24 h, 100 nL compound (AID 1169). Note: test concentration not given here. The settings on record: RPMI8226 myeloma, JC-1 mitochondrial potential fluorescence, higher = more signal.
Test [19] can be described thus: basal MM1S mitochondrial membrane potential changes, profiling panel, cell-based, JC-1 fluorescence, 24 h, 100 nL compound (AID 1170). Note: test concentration not given here. Particulars: higher = more signal.
A short description of test [20]: A549 lung cancer cell viability effects, profiling panel, resazurin fluorescence, 24 h, PK04 Diversity Set (AID 1171). Note: test concentration not given here. Particulars: higher = more signal, called active from +8 up or from −8 down.

Take `O=C1NC(=O)C2C1C=CC(C(O)c1ccc(B(O)O)cc1)N2Nc1ccc(Cl)cc1Cl` (stereo not given): the z-score in test [1] is -2.48 (inactive); in test [3], 1.8 (inactive); in test [4] it was 0.917 (inactive); in [5], -0.577 (inactive); in test [6], 0.654 (inactive); in test [7] it was -1.07. Further, the z-score in [8] is -2.66 (inactive); in [9] it was -5.04 (inactive); in test [10], -6.42; in [11], -0.591; in test [12], -1.33; in test [13], -1.19. In addition, the z-score in test [14] is -1.62; in test [15], -1.58; in test [16] it was -1.75; in test [17], -1.12 (inactive); in [18], 0.482; in [19], -0.682. Moreover, the z-score in test [20] is -0.616 (inactive). In test [2], this compound yielded a composite z-score of 0.199.

Regarding `CN(C)CCCC[C@@H]1NC(=O)[C@@H]2C[C@H](C(=O)NCCCCCCNC(=O)CS)[C@H](c3ccc(O)cc3)N2C1=O`, the z-score is -1.05 (inactive) in test [1]; 1.19 (inactive) in [3]; 0.284 (inactive) in test [4]; -1.22 (inactive) in [5]; 0.0814 (inactive) in test [6]; 0.58 in [7]. Besides, the z-score was 0.559 (inactive) in [8]; 0.781 (inactive) in [9]; 0.873 in test [10]; -0.121 in [11]; -0.145 in [12]; 0.548 in [13]. Also, the z-score in test [14] is -0.0172; in [15] it was 0.381; in test [16] it was -0.175; in test [17] it was 0.207 (inactive); in [18], -0.223; in test [19], -0.136. For the same compound, the z-score in test [20] was 0.579 (inactive). For the same compound, in test [2], the composite z-score came out at 0.0013.

Consider `CCCC=C(CCC)[C@@H](NC(=O)c1ccc(C(F)(F)F)cc1)c1ccc(C(F)(F)F)cc1`, for which the z-score was -1.35 (inactive) in test [1]; 1.23 (inactive) in test [3]; 0.588 (inactive) in [4]; -0.957 (inactive) in test [5]; 1.25 (inactive) in [6]; -0.523 in test [7]. Besides, the z-score was -0.0499 (inactive) in test [8]; -0.414 (inactive) in test [9]; 2.97 in test [10]; -1.88 in test [11]; -0.0493 in test [12]; -0.751 in test [13]. The z-score was -1.53 in [14]; -3.65 in test [15]; 4.85 in [16]; 0.216 (inactive) in [17]; -0.235 in test [18]; -0.678 in [19]. Further, the z-score in [20] was 0.949 (inactive). Besides, the composite z-score in [2] worked out at 0.792.

For `O=C(NCc1ccccc1)[C@@H]1c2ccccc2C(=O)N(Cc2cc(C(F)(F)F)cc(C(F)(F)F)c2)[C@H]1c1ccc(CO)cc1`, the z-score is -0.0343 (inactive) in [1]; 2.87 (inactive) in [3]; 0.55 (inactive) in test [4]; 2.48 (inactive) in test [5]; 0.352 (inactive) in test [6]; -0.0959 in test [7]. For the same compound, the z-score in test [8] is 0.736 (inactive); in test [9], 0.284 (inactive); in test [10], 1.52; in [11], -0.108; in test [12], 1.79; in test [13], -0.139. The z-score is 0.635 in test [14]; -0.487 in test [15]; 1.45 in test [16]; 0.125 (inactive) in [17]; -0.586 in test [18]; -1.15 in test [19]. Moreover, in test [20], the z-score was -0.281 (inactive). Also, the composite z-score in test [2] amounted to 0.0004.

As to `COCCOC(=O)N1C(=O)[C@@]2(c3cc(C#Cc4ccc(OC)cc4)ccc31)[C@H](c1ccc(OCCO)cc1)N1[C@H](c3ccccc3)[C@H](c3ccccc3)OC(=O)[C@H]1[C@@H]2C(=O)NC[C@H](O)c1ccccc1`, the z-score in test [1] is -0.0906 (inactive); in test [3], 4.14 (inactive); in test [4], 2.07 (inactive); in test [5] it was 0.0276 (inactive); in test [6] it was 1.24 (inactive); in test [7], -0.539. The z-score in test [8] was 1.27 (inactive); in test [9], 0.708 (inactive); in [10], 1.11; in test [11], 0.0843; in test [12], -0.129; in [13], -0.294. Moreover, the z-score in test [14] is -0.291; in test [15] it was -1.48; in test [16] it was -0.305; in test [17], 1.67 (inactive); in test [18] it was -0.68; in test [19], -1.52. Besides, the z-score in [20] is -0.377 (inactive). In [2], this compound returned a composite z-score of 0.257.

These data come from PubChem BioAssay.
